Assay outcomes: PubChem BioAssay, University of Kansas High Throughput Screening Laboratory
Sampled rows, rich in hits. Any-hit rate of the full collection: about 3.6%.
mHTT CaM bind: inhibitors of human mutant huntingtin-calmodulin interaction; P42858; 190,000 tested, 3.6% active; AlphaScreen His-mHTT/GST-CaM binding, luminescence; inhibition, % at 15 µM
Pf apPOL inh: Pf-apPOL DNA polymerase inhibition; Recombinant Pf-apPOL, molecular beacon fluorescence, 1.5 h; 210,000 tested, 0.25% active; inhibition, % at 10 µM
Large screens that a line does not name were inactive; ! = not active in a repeat. Rule as the data show it: active = inhibition above about 50%; inactive = the rest.

CC(C)n1nccc1-c1nnc(NC(=O)C(C)(C)Oc2ccc(Cl)cc2)o1	mHTT CaM bind 65.9
N#C/C(=C\c1ccc([N+](=O)[O-])cc1)c1nc(-c2ccc(F)cc2)cs1	none
N#Cc1c(SCC(=O)Nc2nccs2)sc2c(O)cc(=O)[nH]c12	mHTT CaM bind 51.5 (no result: Pf apPOL inh)
O=[N+]([O-])c1ccc(-n2cccc2C=NCCO)cc1	none
O=C1NN(c2ccc(Cl)c(Cl)c2)C(=O)/C1=C/c1ccc(-c2ccc3c(c2)C(=O)OC3)o1	mHTT CaM bind 68
CC1CCN(CC2CCN(S(=O)(=O)c3cccc(C(F)(F)F)c3)CC2)CC1	none
CC(=O)Oc1cc(C(=O)N(c2ccc(C)cc2)C2C=CS(=O)(=O)C2)cc(OC(C)=O)c1OC(C)=O (configuration not stated)	mHTT CaM bind 96, Pf apPOL inh 90
C(=Nc1c2ccccc2nc2ccccc12)c1cccc2c1OCOC2	none (no result: Pf apPOL inh)
CNC(=O)C1CCc2sc(C(=O)N3CCCCC3)cc2C1 (configuration not stated)	none
O=C1c2ccccc2C(=O)c2c1oc1c3c(ccc21)OCN(CC1CCCO1)C3 (configuration not stated)	none
COc1cc(-c2nc(NCc3ccc(F)cc3)c3ccccc3n2)cc(OC)c1OC	mHTT CaM bind 88
Cc1cc(N2CCOCC2)nc2ccc(NC(=O)/C=C/c3ccccc3Cl)cc12	none
Cc1ccc(C2C(=O)N(C3CCCC(C)C3C)CC(=O)N2C2CC2)cc1 (configuration not stated)	none
Cc1ccc(CN2C(=O)C(=O)c3cc(Br)ccc32)cc1	mHTT CaM bind 51.0
O=c1[nH]c2ccccc2n1CCCSc1nc2ccccc2o1	mHTT CaM bind 51
COc1cccc(C2=NC(C)(CC(C)C)NC(c3ccccc3O)C2)c1 (configuration not stated)	mHTT CaM bind 98
CCC(=O)N(CCC(c1ccc2c(c1)OCO2)c1ccccc1OC)Cc1ccc2c(c1)OCO2 (configuration not stated)	none
S=C(NCCc1ccccc1)N1CCOCC1	none (no result: mHTT CaM bind)
CCN1C(=O)c2cccc3c(NC(=O)c4ccccc4[N+](=O)[O-])ccc1c23	none
CCc1ccc(-n2[nH]c3c(cnc4ccc(C(=O)NC(C)C)cc43)c2=O)cc1	none
COc1cccc(CN2CCc3nc(N4CCCC4)ncc3C2)c1OC	mHTT CaM bind 88
COc1cc(OC)cc(C(=O)N2CCc3c(c(C(=O)NCc4ccccc4)nn3C)C2)c1	mHTT CaM bind 75
CCc1ccc(NC(=O)CSc2nc3c(c(=O)n2-c2ccccc2)SCC3)cc1	none
Cc1c(Cl)cccc1S(=O)(=O)N1CCC(CN2CCCC(C)C2)CC1 (configuration not stated)	none
c1csc(C2Nc3cccc4cccc(c34)N2)c1	mHTT CaM bind 50.1 (no result: Pf apPOL inh)
CN(C)CC[C@@H](c1ccc(Cl)cc1)c1ccccn1	none (no result: mHTT CaM bind)
CCOc1cc(/C=C2\SC(=N)NC2=O)ccc1OCc1ccccc1	none
O=C(c1nnc(-c2ccccc2)o1)N1CCN(C(c2ccccc2)c2ccccc2)CC1	none (no result: mHTT CaM bind)
Cc1ccccc1CC(=O)N1CCC2(CC1)NC(=O)c1cccc(Cl)c1N2	none
Cc1nnc(N2C(=O)C(O)=C(C(=O)c3ccco3)C2c2ccc(Cl)cc2)s1 (configuration not stated)	mHTT CaM bind 78
O=C1C(=Cc2cc3cc(Br)ccc3o2)Oc2c1ccc(O)c2CN1CCN(CCO)CC1	mHTT CaM bind 60
C=CCN1C(=O)c2ccccc2C1C(=O)NCc1cccnc1 (configuration not stated)	none
O=[N+]([O-])C(=C1SCCCS1)C(=C(Cl)Cl)N1CCOCC1	none
CCCCCOc1ccc(NC(=O)CSc2cccc3cccnc23)cc1	mHTT CaM bind 83
O=Cc1ccc(S(=O)(=O)c2ccc(Cl)cc2)cc1	none
NCCNC(=O)/C(=C1\Nc2ccc([N+](=O)[O-])cc2N1)[N+](=O)[O-]	mHTT CaM bind 63
CC(=O)c1cccc(NC(=O)CN(C)S(=O)(=O)c2ccc3[nH]c4c(c3c2)CCCC4)c1	none
O=C(Nc1ccc(Nc2cc(-n3cccn3)ncn2)cc1)c1ccco1	mHTT CaM bind 100.1
Cc1cccc(C)c1NC(=O)C1(NC(=O)Cn2cccc([N+](=O)[O-])c2=O)CCCCC1	none
O=C1OCC2=C1C(c1ccc(F)cc1)Sc1ccccc1N2 (configuration not stated)	none
CSc1nnc2c(n1)OC(c1cc3c(cc1[N+](=O)[O-])OCO3)N(C(C)=O)c1ccccc1-2 (configuration not stated)	none
COC(=O)C(Cc1cc(Br)c(O)c(Br)c1)NC(=O)C(F)(F)F (configuration not stated)	none (no result: mHTT CaM bind)
COc1ccc(-c2cc(C(=O)O)c3cc(C)ccc3n2)cc1	none
CCOc1cccc2cc(C(N)=O)c(=Nc3ccc(OC)cc3)oc12	none
CCCCN(C)S(=O)(=O)c1cc(C(=O)Nc2ccc(Cl)c(Cl)c2)ccc1F	none
O=C(CN1C(=O)c2cccc([N+](=O)[O-])c2C1=O)Nc1nc(-c2ccccc2)cs1	none
Cc1c(Cc2ccccc2)sc(N)c1C(N)=O	mHTT CaM bind 75
Cc1nc(C(=O)NCCCN2CCCc3ccccc32)c(C)n1C1CCN(C)CC1	mHTT CaM bind 97
Cc1ccc(Cl)cc1N1CCN(CCCNC(=O)C2(n3cccc3)CCCCC2)CC1	mHTT CaM bind 86
O=C1S/C(=C\c2ccc(O)cc2)C(=O)N1c1ccccc1	none
COc1ccc(CN2CCc3nc(N4CCN(c5cccc(OC)c5)CC4)ncc3C2)cc1	mHTT CaM bind 74
Cn1c(N2CCC(C(=O)N3CCN(c4ccccc4F)CC3)CC2)cc(=O)n(C)c1=O	none
O=C(NCC1(c2ccccc2)CCCC1)C(=O)N1CCOCC1	none
N#CC1=C(N)SC(N)=C(C#N)C1c1ccc(Cl)cc1	none
Cc1nc2c(C(=O)NCCc3ccccc3)c[nH]n2c(=O)c1Cl	none
Cc1cc(C)cc(NCc2cc3c(cc2[N+](=O)[O-])OCO3)c1	mHTT CaM bind 68
CCOCN(C(=O)CSc1nc2ccccc2[nH]1)c1c(C)cccc1CC	none
Oc1ccccc1-c1cc(-c2ccc(Br)cc2)n[nH]1	none
c1ccc(C(NCCNC(c2ccccc2)c2ccccc2)c2ccccc2)cc1	none (no result: mHTT CaM bind)
Cc1ccc(C(=O)Nc2cccc(-c3nc4ncccc4o3)c2)c(Cl)c1	mHTT CaM bind 53
Cc1oc2cc(O)ccc2c(=O)c1-c1ccccc1	none
CC1CCCC(C)N1C(=C(Cl)Cl)C(=C1SCCS1)[N+](=O)[O-] (configuration not stated)	mHTT CaM bind 72
C=CCOc1ccc(C(Nc2ccccn2)c2ccc3ccc(C)nc3c2O)cc1 (configuration not stated)	mHTT CaM bind 67.0
Cn1nc(-c2nc(-c3cccc(F)c3)no2)c2c1CCN(C(=O)CCc1ccccc1)C2	none
CCOC(=O)C(=O)NC1CCc2[nH]c3ccc(C)cc3c2C1 (configuration not stated)	none
CCOC(=O)Nc1ccc2c(c1)N(C(C)=O)c1ccccc1CC2	none
